Experiment in all cases: NCI-60 one-dose screen, 48 h (100 = growth as untreated, 0 = no growth, -100 = all killed)
Conditions in all cases: 10 µM unless noted

Test [1] has as its system NCI-H23 lung.
For test [2], the system named is NCI-H226 lung.
Test [3] has as its system NCI-H322M lung.
For test [4], the system named is HOP-62 NSCLC.
Test [5] deals with NCI-H460 lung.
The test system of test [6] is HOP-92 NSCLC.
For test [7], the system named is NCI-H522 lung.
Test [8] has as its system A549/ATCC NSCLC.
Test [9] has as its system 786-0 renal.
The test system of test [10] is COLO 205 colon.

This is part of a sample that, as a whole, favours compounds with a hit. Of some 83,000 tested, about 20% had one in any assay.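 Results are percent growth after 48 hours of single-concentration exposure. 100 means growth as in untreated cells, lower positive values show inhibition; negative values down to -100 show cell death.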 Unmarked numbers belong to inactive results. Calls of active or inactive are those of the source. How the source made its calls: active means growth percent below 10; inactive means the rest.

In PubChem BioAssay (NCI) one finds growth data, which are given here for 13 molecules.

Take `CCn1c(O)c(/C=N/NC(=O)C(C)c2ccc(CC(C)C)cc2)sc1=S` (stereo not given): the growth was 39.2% in test [1]; 31.1% in test [2]; 37.6% in test [3]; 22.9% in test [4]; 7.24% (active) in [5]; 39.9% in test [6]. The growth in [7] is -11.6% (active); in test [8], 21.8%; in test [9], 17.8%; in test [10] it was 15.3%.
As for `NCCNc1nc(Nc2ccc(-c3nc4ccccc4[nH]3)cc2)c2cn[nH]c2n1`, the growth in [1] was 57.9%; in test [2] it was 81.4%; in [3], 98.9%; in test [4], 97.5%; in test [5], 54.9%; in test [6] it was 60.4%. In addition, the growth in [7] is 16.6%; in [8], 101%; in [9] it was 93%; in [10] it was 20.8%.
Take `COc1ccc(C2Nc3c(c(C(C)(C)C)nn3-c3ccccc3)C(=O)CS2)cc1` (stereo not given): the growth in test [1] is 99.6%; in test [2] it was 98.2%; in test [3], 104%; in test [4], 106%; in test [5] it was 106%; in test [6], 91.7%. For the same molecule, the growth was 84.5% in [7], 89.3% in test [8], 113% in test [9] and 103% in test [10].
`c1ccc(-c2c(-c3ccccc3)[n+](Cc3ccc4ccccc4c3)c(-c3ccc(-c4nc5ccccc5s4)cc3)n2Cc2ccc3ccccc3c2)cc1`: the growth in [1] is -82.1% (active); in test [2] it was -79.2% (active); in test [3], -92.1% (active); in [4], -90% (active); in test [5], -67.3% (active); in [6], -85.4% (active). Also, the growth in test [7] was -81.3% (active); in [8], -77.1% (active); in [9] it was -75.4% (active); in test [10] it was -86.1% (active).
Take `O=C(/C=C/c1ccccc1)c1ccc(O)c(CN2CCN(c3cc4c(cc3F)c(=O)c(C(=O)O)cn4C3CC3)CC2)c1`: the growth in test [1] was 34.4%; in test [2], 40.4%; in [3], 22.7%; in test [4], 25.1%; in test [5] it was 34.7%; in test [6], -5.65% (active). Moreover, the growth is 1.49% (active) in [7], 17.6% in test [8], 23.9% in [9] and 89.8% in test [10].
For `O=C(CCl)Oc1ccc(-c2ccccc2)c(Br)c1`, the growth in test [1] is 100%; in test [2], 96.4%; in test [3], 105%; in test [4] it was 107%; in test [5], 104%; in test [6], 92%. For the same molecule, the growth in test [7] is 107%; in test [8], 106%; in [9] it was 105%; in test [10] it was 108%.
As for `N#Cc1c(N)n(CCNC(=O)c2ccccc2)c2nc3ccccc3nc12`, the growth in test [1] is 103%; in [2], 97.2%; in test [3], 121%; in test [4], 111%; in [5] it was 117%; in test [6] it was -17.4% (active). Also, the growth is 84.2% in test [7], 105% in test [8], 92% in test [9] and 115% in test [10].
For `C[n+]1ccccc1/C=C/c1ccc2cccc(O)c2n1`, the growth was 103% in test [1]; 86.8% in test [2]; 136% in [3]; 91.1% in test [4]; 102% in [5]; 106% in [6]. Moreover, the growth was 99.8% in test [7], 9.6% (active) in test [8], 104% in [9] and 63.3% in [10].
Turning to `Cn1cc(-c2nonc2-c2c[nH]c3ccc(F)cc23)c2cccnc21`, the growth is 80.7% in test [1]; 57.3% in test [2]; 88.1% in test [3]; 78.9% in test [4]; 93.9% in test [5]; 70.6% in [6]. Also, the growth is 70.2% in [7], 80.4% in test [8], 98.1% in test [9] and 96.5% in test [10].
For `C(=C\c1nccc2c1[nH]c1ccccc12)/c1ccccc1`, the growth in test [1] was 34.3%; in test [2] it was 51.6%; in test [3] it was 29.9%; in test [4], 40.7%; in [5] it was 4.91% (active); in test [6], 45.4%. Moreover, the growth is 4.33% (active) in test [7], 21.4% in [8], 35.8% in test [9] and 3.43% (active) in test [10].
Turning to `Cc1c(/C=C/[N+](=O)[O-])ccc2c1[nH]c1ccccc12`, the growth in test [1] is 93.3%; in test [2], 54.3%; in [3], 134%; in test [4], 106%; in [5] it was 95.4%; in test [6], 90.6%. The growth in test [7] was 94.8%; in [8], 87.8%; in test [9], 73.2%; in test [10] it was 82.2%.
Take `CCCCn1cnc2c(Sc3c([N+](=O)[O-])ncn3C)nc(N)nc21`: the growth in test [1] was 110%; in [2], 96%; in test [3], 105%; in [4], 94.7%; in test [5], 106%; in test [6], 76.2%. Besides, the growth in test [7] was 97.3%; in test [8], 88.2%; in test [9], 104%; in test [10], 100%.
As for `CCOc1ccc(-n2nc(C(=O)Nc3ccccc3)nc2-c2cc(OC)c(OC)c(OC)c2)cc1`, the growth is 66.6% in test [1]; 80% in [2]; 67.6% in [3]; 55.7% in test [4]; 27.9% in test [5]; 46% in test [6]. The growth in test [7] was 22.8%; in test [8], 41.4%; in test [9] it was 69.4%; in test [10], 22.1%.
